Screen size: about 68,000 compounds; about 2,700 (4%) showed an effect of 50% or more. Many of the other results were omitted from the sample, so strong results are more common in it than they were.
tested on: Plasmodium berghei; assay: Screen against P. berghei liver stage (PbLuc), transformed with Luciferase, at 2uM; assay type: functional, HepG2; settings: tested at 2 uM

Compound	INHIBITION
CN(C)c1cc(NCc2cnc3n2CCN(CC2CC2)CC3)ncn1	34.04%
Cc1cc(-c2ccc(=O)n(C3CCN(S(=O)(=O)N(C)C)CC3)n2)c(C)o1	-34.37%
COc1ncc(C2CC(=O)NCc3nc4ccccn4c32)cn1 (stereo not drawn)	-36.24%
Cc1cnc(CN2CCN(c3ccc4nncn4n3)C(C)C2)cn1 (stereo not drawn)	6.12%
CCC1(c2ccc(NS(=O)(=O)c3cccs3)cc2)CCC(=O)NC1=O (stereo not drawn)	-13.33%
O=C1N[C@@H]2CCN(C(=O)C3CC3)[C@@H]2C(=O)N1c1ccc(F)cc1	34.24%
CC(=O)N1CCC(c2nccnc2-c2ccc(C(=O)O)cc2)CC1	51.57%
Cc1nn(C2CCS(=O)(=O)C2)c(O)c1Cc1ccccc1Cl (stereo not drawn)	-0.89%
Cc1ncc(-c2ccnc(SCCN(C)C)n2)c(-c2ccco2)n1	8.77%
CC(=O)N1C(CN2CCCC2)C[C@@H]2CN(C(=O)c3ccoc3)CC[C@@H]21 (stereo partly drawn)	4%
CN(CCCc1ccc(C(F)(F)F)cc1)Cc1nccn1C	59.08%
NC1(C(=O)NCCC2CN(Cc3ccco3)CCO2)CCCC1 (stereo not drawn)	18.98%
c1ccc(N2CCCC3(COCCN(c4nccs4)C3)C2)nc1 (stereo not drawn)	-29.98%
CN(C)CC1(O)CCCN(C(=O)c2ccccc2-n2cccn2)C1 (stereo not drawn)	-6.64%
O=C(NCCCn1nc2ccccn2c1=O)NC1CCC(O)CC1 (stereo not drawn)	8.3%
CCn1nc(C)c(CN(CCOC)C(=O)c2ccccc2N(C)C)c1C	15.74%
O=C(CC1CC1)N1CCC2(CC1)CN(c1ncccn1)CCO2	-26.24%
O=C(C1CC1)N(Cc1ccc2cc[nH]c2c1)C1CC1	11.43%
O=C(c1cc(C2CC2)on1)N1C[C@@H]2COC[C@]2(COc2cccnc2)C1	22.68%
Cn1ccnc1CN1CCCN(C(=O)c2ccc3[nH]nnc3c2)CC1	-56.99%
OC1(CNc2ccc(F)cc2)CCNCC1	8.5%
COC(=O)c1cc(C(=O)N2CCCCCC2)n(-c2ccccc2)n1	63.95%
Cc1cc(NC(=O)CN(C)CC2CCCN2c2cccnn2)n(C)n1 (stereo not drawn)	51.03%
Cc1nnc2n1CCN(C(=O)c1cnc3c(cnn3CC(C)C)c1)C2	56.89%
CCc1n[nH]c(C2CN(Cc3nnc(C4CC4)n3C)CCO2)n1 (stereo not drawn)	51.32%
O=C(c1ncccn1)N1C[C@@H]2CN(Cc3cccnc3)CCO[C@@H]2C1	22.62%
O=C(c1c[nH]c(=O)cn1)N1C[C@H]2CC[C@@H](C1)N(Cc1ccccc1)C2	24.51%

Compound	INHIBITION
O=C(CSCC1CC1)N1CCCC2(CCC(=O)N(CC3CC3)C2)C1 (stereo not drawn)	1.42%
O=C(NCCCO)C1(N2CCCCC2)Cc2ccccc2C1	-118.83%
O=c1c2cccc(F)c2ncn1CCN1CCNCC1	65.76%
CN(C)C1CCN(C(=O)NCc2ccccc2Cn2cncn2)CC1	9.05%
Cc1ccncc1CN1CCOCC1c1[nH]ncc1C (stereo not drawn)	5.01%
COCC(c1cccc(C(F)(F)F)c1)N(C)C(=O)c1ccncc1 (stereo not drawn)	14.82%
CCCC1COCCN1Cc1ccc(S(=O)(=O)NC)cc1 (stereo not drawn)	30.96%
COc1c(CNC2CCN(c3ccccn3)CC2)c(C(C)C)nn1C	-11.2%
O=C(NCCc1cccs1)N1CCC[C@H]1CO	55.39%
CCNC(=O)[C@@H]1C[C@H](NC(=O)c2cncnc2C)CN1Cc1ccsc1	12.78%
CN(C)Cc1nnc(C2CCCN(c3nc(C(N)=O)cs3)C2)n1C (stereo not drawn)	12.29%
CCc1nc(C2CCCN2C(=O)c2ccc3c(c2)COC3)no1 (stereo not drawn)	16.18%
CC(C)(C)C(=O)NCCC(=O)NS(=O)(=O)c1ccc2c(c1)OCCO2	73.37%
CC(C)c1cnc(CN2C(=O)CC3(CCSC3)C2=O)o1 (stereo not drawn)	-21.1%
CC(C)=CCN1CCN(CCCc2ccccc2)[C@H]2CS(=O)(=O)C[C@H]21	7.29%
CCc1nsc(N2CCCN(C(=O)c3ccc(CC)o3)CC2)n1	-2.93%
Cn1ncc2c1C(COCC1CC1)CN(S(=O)(=O)C1CC1)C2 (stereo not drawn)	3.63%
Cc1cccc(N(CCC(N)=O)CC(=O)Nc2cc(Cl)ccc2Cl)c1	-10.14%
COCC1CN(Cc2ccc(C)o2)Cc2nnn(C)c21 (stereo not drawn)	38.83%
C=C(C)COc1cccc(C(=O)N(CC)Cc2noc(C)n2)c1	76.82%
CCc1noc(C(C)N(C)CC(=O)Nc2c(C)cccc2C)n1 (stereo not drawn)	32.81%
CSc1nccc(N2CCN(C)C3(CCC(=O)N(CC4CC4)CC3)C2)n1 (stereo not drawn)	55.4%
CSC1(CNC(=O)c2ccn(-c3ccccc3F)n2)CCOCC1	-5.41%
Cn1cc(CN2C[C@H](N3CCOCC3)[C@@H]3OCCC[C@@H]32)cn1	-3.36%
CN(c1ccc(F)cc1)S(=O)(=O)c1cc2c(c(C(=O)O)c1)OCCO2	26.75%
CC(C)CN1C[C@@H]2CN(S(=O)(=O)c3cccs3)C[C@@H]2C1=O	29.85%
